Sampled rows, rich in hits. Any-hit rate of the full collection: about 14%.
MARV entry inh – inhibitors of Marburg virus binding or cell entry; Marburg virus pseudotyped entry inhibition, cell reporter; 1.8% of 300,000 active; Potency, µM (doses to about 37.8 µM), without a hit: at the top dose activity change, negative = inhibition, hits mostly inhibitors; calls by dose curve; tested in HEK293 cells; also: potency is read from the fitted curve at half-maximal effect
HCMV inh – blocks human cytomegalovirus replication | AID 1259415 | HFF cells, HCMV-luciferase reporter, 72 h; hits give low values | activity change, negative = inhibition, % at 57.5 µM | 4.5% of 410,000 active; in the data active = activity change below about -60%; inconclusive = no clear call, values can overlap the other calls; inactive = above about -39%
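Steps: HFFs plated, 16 h 37C; compounds added; HCMV-luciferase added to MOI 1 PFU/cell; 72 h 37C; OneGlo reagent, 5 min room temperature; luminescence read, normalized to controls.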
Pf growth 48h – P. falciparum growth inhibition at 48 hours (one generation) | Potency, µM (doses to about 28.7 µM), inactives show at the top dose activity change, negative = inhibition, hits mostly inhibitors | 5.9% of 310,000 active | P. falciparum luciferase growth in erythrocytes, 48 h; also: potency is read from the fitted curve at half-maximal effect
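Compounds are pin-transferred into medium, infected erythrocytes (2% hematocrit, 0.1% parasitemia final) are added, and plates sit one parasite generation at 37 C in 5% CO2. Detection reagent is then added and luminescence measured.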
HCV inh – blocks hepatitis C virus; Potency, µM (doses to about 41.8 µM), inactives show at the highest dose activity change, negative = inhibition, usual class: inhibitors; Huh7.5.1 HCVcc-Cre infection, luciferase reporter, 44 h; 3.4% of 340,000 active; AID 651820; also: potency is read from the fitted curve at half-maximal effect
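Infectious HCVcc-Cre (~0.5 moi) was added to cells just after compound, with cells seeded 4 h earlier at 1,000 per well. Luciferase activity after 44 h culture reported infection; substrate was incubated 15 min at room temperature before reading.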
Pf growth 96h – P. falciparum growth inhibition at 96 hours; Potency, µM (series often up to 28.7 µM), inactives show top-dose activity change, negative = inhibition, hits mostly inhibitors; P. falciparum luciferase reporter growth, 96 h; 6.9% of 320,000 active; also: potency is read from the fitted curve at half-maximal effect
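Delayed-death screen, second-generation endpoint: infected erythrocytes, 2% hematocrit, 0.05% parasitemia final; 96 hours at 37 C, 5% CO2; luciferase detection reagent; luminescence decrease equals reduced growth.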
Lassa entry inh – inhibitors of Lassa virus binding or cell entry | Lassa virus pseudotype entry inhibition, cell reporter | Potency, µM (doses to about 37.9 µM), without a hit: top-dose activity change, negative = inhibition, most hits filed as inhibitors | 1.2% of 300,000 active; calls by dose curve; tested in HEK293 cells; also: potency is read from the fitted curve at half-maximal effect; nearly all actives have a fitted effect of over 50% in size
Active calls of the source: *; ? = inconclusive; . = not tested or not shown; [ ] = dose if it differs, or a comment. Unless noted, calls follow the shape of the dose curve; as a rule, active = well fitted inhibition curve with a large enough effect; inconclusive = small, poorly fitted or top-dose-only effect, or another doubt; inactive = no such curve, though single readings can be large or run the other way. % is scaled to controls: 0 for no effect and ±100 for the full control effect.

SMILES	MARV entry inh	HCMV inh	Pf growth 48h	HCV inh	Pf growth 96h	Lassa entry inh
CN(CC(=O)Nc1cccc(F)c1)C(=O)C1CC(=O)N(Cc2ccco2)C1 (stereo not given)	-1%[46.1 µM]	-17	-27%	2%	?	-4%
CCSc1nnc(NC(=O)C2(C)Cc3ccccc3C(=O)O2)s1 (stereo not given)	11%	21	13µM*	-7%	-4%	13%
COc1ccccc1CNS(=O)(=O)c1cc(CN2C(=O)c3cccnc3C2=O)ccc1OC	.	23	19%	7%	1%	.
CC(=O)c1ccc(NC(=O)C2CCCN(S(=O)(=O)c3c(C)[nH]c(=O)[nH]c3=O)C2)cc1 (stereo not given)	16%	-8	157%	27%	4.1µM*	-5%[46.1 µM]
O=C(Cn1cnc2ccccc21)Nc1cc(C(F)(F)F)ccc1N1CCOCC1	5%	4	4.7µM*	6%	4.1µM*	-7%
Cc1[nH]c2ccc(Br)cc2c1CCNC(=O)c1cc2ccccc2oc1=O	0%[46.1 µM]	-11	.	.	.	21%[46.1 µM]
COc1cccc(C(=O)NC2CC3CCCC(C2)N3CC(=O)Nc2ccc(N(C)C)cc2)c1 (stereo not given)	-4%	?	?	?	12µM*	5%
O=C1NC(=O)C(=Cc2ccccc2[N+](=O)[O-])C(=O)N1	1%	-3	.	32%	.	8%
O=C(C1CCN(S(=O)(=O)c2ccc(F)cc2)CC1)N1CCOCC1	10%	-14	11%	20%	7.4µM*	-14%
CCc1nc2c(c(=O)c3ccccc3n2C)c(=O)n1-c1ccc(F)cc1	2%	13	28%	?	?	6%
COc1ccc(CNC(=O)c2cc3c(=O)n4cccc(C)c4nc3n(CC3CCCO3)c2=N)cc1 (stereo not given)	.	-13	?	-16%	5.2µM*	.
CC(=O)N1CCc2c(sc3c2c(=O)n(-c2ccccc2)c(=O)n3Cc2ccccc2Cl)C1	-12%	46	?	?	12µM*	2%
CC12CN3CC(C)(CN(C1)C3c1ccc([N+](=O)[O-])o1)C2=O (stereo not given)	-23%	-37	14%	24%	27%	-6%
COc1ccc(CCN(C)CC(O)c2ccccc2)cc1OC (stereo not given)	3%[46.1 µM]	-74*	-1%	-8%	-15%	20%
CCCCN1CCc2c(c3ccccc3n2Cc2ccccc2)C1	.	?	10µM*	?	6.6µM*	.
CC(C)Sc1nc(SCC(=O)O)c2c3c(sc2n1)COC(C)(C)C3	.	0	?	1%	?	.
CCCN(C(=O)c1nn(-c2ccc(OC)cc2)c(=O)c2c1c1ccccc1n2C)c1ccc(CC)cc1	-5%[46.1 µM]	-4	.	.	.	21%[46.1 µM]
Cc1ccc(N(CC(=O)N/N=C/c2ccc(OC3CSC3)cc2)S(=O)(=O)c2ccccc2)c(C)c1	?	-4	?	?	12µM*	?
Cc1ccc(CNC(=O)Nc2cc(C(=O)NCc3ccc(C(C)C)cc3)ccc2N2CCCC2)cc1	.	2	.	.	.	17%[46.1 µM]
COc1ccc(NC(=O)N(C)C[C@H]2Oc3ccc(NC(=O)CCN4CCOCC4)cc3C(=O)N([C@@H](C)CO)C[C@H]2C)cc1	.	-26	.	9%	.	.
O=C1Nc2cc(C(=O)NCCN3CCCCCC3)ccc2S/C1=C\c1ccccc1	.	-100*	?	14µM*	?	.
CCOC(=O)c1ccc(-c2ccc3c(=O)c4ccccc4n(C)c3c2)cc1F	.	-69*	87%	52%	2%	.
O=C(N/N=C/c1ccc(OC(=O)c2cccs2)cc1)c1ccccn1	-14%	23	56%	11%	-30%	?
CCc1noc(C)c1C(=O)N1CCCC1	9%	39	12%	1%	?	19%[14.3 µM]
CCN1C=C(Cc2ccccc2C)C2=C(C1)C(c1ccccc1C)C(C#N)=C(N)O2 (stereo not given)	?	-7	.	-22%	2.9µM*	-22%
SMILES	MARV entry inh	HCMV inh	Pf growth 48h	HCV inh	Pf growth 96h	Lassa entry inh
COc1ccccc1NC(=O)N1CCN(C(=O)Nc2ccccc2OC)CC1	.	-31	-14%	3%	32%	.
CCCCn1c(N)c(N(CC(C)C)C(=O)c2ccc(S(=O)(=O)N(CC)c3ccccc3)cc2)c(=O)[nH]c1=O	10%[46.1 µM]	-15	12µM*	-9%	?	?
COc1cc(NC(=O)CSc2nc3ccccc3cc2C)c(C(=O)O)cc1OC	12%	-8	-5%	24%	23%	1%
COC(=O)CCC(=O)OC1(C)C(=O)C=C2C=C(C3CC3)N(CCCCO)C=C2C1=O (stereo not given)	.	-7	?	21%	7.4µM*	.
Cc1ccc(N(C(=O)c2cccc(C)c2)S(=O)(=O)c2ccc(Cl)cc2)cc1	.	-8	.	.	.	?
O=C(Nc1cccc(Cl)c1)C1COc2ccccc2O1 (stereo not given)	.	37	-2%	18%	1.7µM*	.
COc1ccc(CNc2nc3c(c(=O)n(Cc4ccc(F)cc4)c(=O)n3C)n2C)cc1	-28%	-20	9.3µM*	?	-25%	1%
Cc1nc2ccc(NS(=O)(=O)c3c(F)cc(F)cc3Br)cc2s1	.	?	-3%	?	-7%	.
Cc1cccc(NS(=O)(=O)c2cc3c(cc2C)n(C)c(=O)c(=O)n3C)c1	.	-29	?	-7%	13µM*	.
NS(=O)(=O)c1ccc(NCc2cc(Cl)ccc2OCc2ccccc2F)cc1	-4%	-61*	-7%	?	9%	-25%
COc1ccc(N2CCN(C(=O)C(OC(C)=O)c3ccccc3)CC2)cc1 (stereo not given)	-14%	-14	12%	14%	-2%	-13%
Cc1cc(C)c2c(CC(=O)Nc3ccc(F)cc3)coc2c1	?	-17	.	.	.	?
CC(C)CNC(=O)c1ccccc1NC(=O)c1ccc(CN2CCOCC2)cc1	1%	38	8.3µM*	?	30%	24%
COc1ccc(C2C(=O)N(C3CCC(C)CC3)CC(=O)N2Cc2ccccc2Cl)cc1OC (stereo not given)	.	0	.	.	.	0%[46.1 µM]
Cc1sc2ncnc(N3CCC(C(=O)N(C)CC(=O)Nc4ccccc4Cl)CC3)c2c1C	?	-79*	?	.	?	10µM*
COc1ccc(OCC(=O)O/N=C(\N)c2ccc(OC)c(OC)c2)cc1	-1%	67	-3%	?	?	?
O=C(O)CC(C(=O)O)c1ccc(OCCCCOc2ccc(C(CC(=O)O)C(=O)O)cc2)cc1 (stereo not given)	.	15	4%	11%	-27%	.
CC1=C(C(=O)N(C)C)CC(CC(=O)NC2CCCCC2)C(=O)N1Cc1ccccc1 (stereo not given)	.	-10	.	.	.	.

Source: PubChem (National Center for Advancing Translational Sciences (NCATS))
